Inhibition data for six compounds are collected here from ChEMBL document CHEMBL1961873, “Compounds: GSK PKIS; Assays: Nanosyn kinase panel” (2012).

Structures are written as SMILES.

The test system of assay [1] is Proto-oncogene tyrosine-protein kinase receptor Ret (Homo sapiens), P07949 [Y791F]. The note with it: at 1 µM.
For assay [2], the target named is Macrophage-stimulating protein receptor (Homo sapiens) (UniProt Q04912). The settings on record: at 0.1 µM.
Assay [3] shares this target. The note with it: at 1 µM.
Assay [4] has as its target Proto-oncogene tyrosine-protein kinase ROS (Homo sapiens) (UniProt P08922). The settings on record: at 0.1 µM.
The target is the same in assay [5]. The note with it: at 1 µM.
Assay [6] deals with Proto-oncogene tyrosine-protein kinase Src (Homo sapiens) (UniProt P12931). The settings on record: at 0.1 µM.
Assay [7] shares this target. The settings on record: at 1 µM.
Assay [8] addresses Tyrosine-protein kinase Srms (Homo sapiens) (UniProt Q9H3Y6). The note with it: at 0.1 µM.
Assay [9] has the same target. The settings on record: at 1 µM.
The target of assay [10] is Tyrosine-protein kinase SYK (Homo sapiens) (UniProt P43405). The settings on record: at 0.1 µM.
For assay [11] the target is unchanged. The settings on record: at 1 µM.
The target of assay [12] is T1, Tyrosine-protein kinase Tec (Homo sapiens) (UniProt P42680).
T1 sequence (whole entry): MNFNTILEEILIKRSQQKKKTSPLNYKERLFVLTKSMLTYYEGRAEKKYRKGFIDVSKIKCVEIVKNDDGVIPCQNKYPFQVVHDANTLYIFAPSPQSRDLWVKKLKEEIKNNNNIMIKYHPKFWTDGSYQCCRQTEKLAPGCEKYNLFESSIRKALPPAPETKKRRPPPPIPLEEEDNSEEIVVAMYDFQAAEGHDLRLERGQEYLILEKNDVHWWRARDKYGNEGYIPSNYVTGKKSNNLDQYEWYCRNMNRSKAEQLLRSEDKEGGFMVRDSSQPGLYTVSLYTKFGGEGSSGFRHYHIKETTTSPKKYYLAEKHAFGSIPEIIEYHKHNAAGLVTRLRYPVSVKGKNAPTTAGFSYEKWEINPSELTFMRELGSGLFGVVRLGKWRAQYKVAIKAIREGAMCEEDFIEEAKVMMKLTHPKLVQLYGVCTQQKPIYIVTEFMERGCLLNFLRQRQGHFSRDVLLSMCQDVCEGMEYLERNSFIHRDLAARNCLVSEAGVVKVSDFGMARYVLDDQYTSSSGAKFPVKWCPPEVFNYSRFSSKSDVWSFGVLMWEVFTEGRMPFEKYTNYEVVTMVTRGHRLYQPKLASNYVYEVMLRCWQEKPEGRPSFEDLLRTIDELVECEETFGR
The note with it: at 0.1 µM.

The target of assay [13] is T1, Tyrosine-protein kinase Tec (Homo sapiens). The note with it: at 1 µM.
Assay [14] has as its target Angiopoietin-1 receptor (Homo sapiens) (UniProt Q02763). The note with it: at 0.1 µM.
Assay [15] has the same target. The note with it: at 1 µM.
For assay [16], the target named is T2, Non-receptor tyrosine-protein kinase TNK1 (Homo sapiens) (UniProt Q13470).
T2 sequence (whole entry): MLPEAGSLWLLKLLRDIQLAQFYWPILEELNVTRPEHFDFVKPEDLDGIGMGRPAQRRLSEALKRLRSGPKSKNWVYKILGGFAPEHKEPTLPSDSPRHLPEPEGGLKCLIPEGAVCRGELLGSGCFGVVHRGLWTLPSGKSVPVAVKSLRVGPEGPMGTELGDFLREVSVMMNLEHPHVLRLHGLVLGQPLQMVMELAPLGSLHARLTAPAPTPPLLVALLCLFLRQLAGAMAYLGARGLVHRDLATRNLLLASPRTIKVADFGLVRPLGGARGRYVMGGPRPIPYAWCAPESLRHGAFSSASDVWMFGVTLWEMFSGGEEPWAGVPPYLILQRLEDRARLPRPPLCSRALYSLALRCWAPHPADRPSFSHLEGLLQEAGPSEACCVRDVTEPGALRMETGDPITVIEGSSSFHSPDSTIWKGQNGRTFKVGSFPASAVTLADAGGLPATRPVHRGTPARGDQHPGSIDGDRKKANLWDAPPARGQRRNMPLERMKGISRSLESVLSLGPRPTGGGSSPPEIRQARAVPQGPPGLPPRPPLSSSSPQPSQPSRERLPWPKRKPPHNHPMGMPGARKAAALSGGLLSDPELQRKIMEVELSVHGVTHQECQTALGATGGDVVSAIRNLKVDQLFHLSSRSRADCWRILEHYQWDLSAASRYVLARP
The settings on record: at 0.1 µM.

The target in assay [17] is T2, Non-receptor tyrosine-protein kinase TNK1 (Homo sapiens). The settings on record: at 1 µM.
The target in assay [18] is Activated CDC42 kinase 1 (Homo sapiens) (UniProt Q07912). The settings on record: at 0.1 µM.
Assay [19] has the same target. The settings on record: at 1 µM.
Assay [20] addresses High affinity nerve growth factor receptor (Homo sapiens) (UniProt P04629). The settings on record: at 0.1 µM.

Chain of Activated CDC42 kinase 1 (Homo sapiens) (Q07912 whole entry, looked up): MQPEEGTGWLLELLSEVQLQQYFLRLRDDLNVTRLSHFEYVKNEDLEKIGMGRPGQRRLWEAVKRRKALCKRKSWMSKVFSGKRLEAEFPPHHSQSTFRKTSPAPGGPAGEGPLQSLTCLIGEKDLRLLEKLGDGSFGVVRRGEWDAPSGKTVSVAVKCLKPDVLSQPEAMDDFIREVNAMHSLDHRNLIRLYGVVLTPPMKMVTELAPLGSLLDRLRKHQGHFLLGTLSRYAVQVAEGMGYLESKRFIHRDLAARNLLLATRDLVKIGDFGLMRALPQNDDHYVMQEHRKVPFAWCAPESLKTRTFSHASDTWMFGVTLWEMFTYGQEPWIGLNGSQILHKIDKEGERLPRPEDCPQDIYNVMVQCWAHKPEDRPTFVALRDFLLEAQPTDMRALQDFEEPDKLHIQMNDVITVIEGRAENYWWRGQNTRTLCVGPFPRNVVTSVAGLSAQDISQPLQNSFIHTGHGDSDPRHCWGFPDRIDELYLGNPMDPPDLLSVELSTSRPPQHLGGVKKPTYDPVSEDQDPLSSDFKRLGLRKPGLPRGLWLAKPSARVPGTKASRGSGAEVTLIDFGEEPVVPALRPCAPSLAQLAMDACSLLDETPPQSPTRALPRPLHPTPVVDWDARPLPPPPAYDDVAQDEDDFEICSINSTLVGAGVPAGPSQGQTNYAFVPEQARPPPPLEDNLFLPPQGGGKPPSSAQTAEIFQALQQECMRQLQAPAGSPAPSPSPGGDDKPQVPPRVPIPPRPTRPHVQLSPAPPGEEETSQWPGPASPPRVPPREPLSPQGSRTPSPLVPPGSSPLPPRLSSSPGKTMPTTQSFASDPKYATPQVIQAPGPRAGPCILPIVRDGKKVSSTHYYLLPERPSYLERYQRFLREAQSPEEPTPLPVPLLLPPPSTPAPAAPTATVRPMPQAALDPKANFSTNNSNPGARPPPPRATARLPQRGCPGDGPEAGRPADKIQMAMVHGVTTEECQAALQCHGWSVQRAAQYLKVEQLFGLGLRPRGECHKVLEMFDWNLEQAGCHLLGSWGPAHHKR
Chain of Proto-oncogene tyrosine-protein kinase receptor Ret (Homo sapiens), P07949 [Y791F] (P07949 whole entry Y791F): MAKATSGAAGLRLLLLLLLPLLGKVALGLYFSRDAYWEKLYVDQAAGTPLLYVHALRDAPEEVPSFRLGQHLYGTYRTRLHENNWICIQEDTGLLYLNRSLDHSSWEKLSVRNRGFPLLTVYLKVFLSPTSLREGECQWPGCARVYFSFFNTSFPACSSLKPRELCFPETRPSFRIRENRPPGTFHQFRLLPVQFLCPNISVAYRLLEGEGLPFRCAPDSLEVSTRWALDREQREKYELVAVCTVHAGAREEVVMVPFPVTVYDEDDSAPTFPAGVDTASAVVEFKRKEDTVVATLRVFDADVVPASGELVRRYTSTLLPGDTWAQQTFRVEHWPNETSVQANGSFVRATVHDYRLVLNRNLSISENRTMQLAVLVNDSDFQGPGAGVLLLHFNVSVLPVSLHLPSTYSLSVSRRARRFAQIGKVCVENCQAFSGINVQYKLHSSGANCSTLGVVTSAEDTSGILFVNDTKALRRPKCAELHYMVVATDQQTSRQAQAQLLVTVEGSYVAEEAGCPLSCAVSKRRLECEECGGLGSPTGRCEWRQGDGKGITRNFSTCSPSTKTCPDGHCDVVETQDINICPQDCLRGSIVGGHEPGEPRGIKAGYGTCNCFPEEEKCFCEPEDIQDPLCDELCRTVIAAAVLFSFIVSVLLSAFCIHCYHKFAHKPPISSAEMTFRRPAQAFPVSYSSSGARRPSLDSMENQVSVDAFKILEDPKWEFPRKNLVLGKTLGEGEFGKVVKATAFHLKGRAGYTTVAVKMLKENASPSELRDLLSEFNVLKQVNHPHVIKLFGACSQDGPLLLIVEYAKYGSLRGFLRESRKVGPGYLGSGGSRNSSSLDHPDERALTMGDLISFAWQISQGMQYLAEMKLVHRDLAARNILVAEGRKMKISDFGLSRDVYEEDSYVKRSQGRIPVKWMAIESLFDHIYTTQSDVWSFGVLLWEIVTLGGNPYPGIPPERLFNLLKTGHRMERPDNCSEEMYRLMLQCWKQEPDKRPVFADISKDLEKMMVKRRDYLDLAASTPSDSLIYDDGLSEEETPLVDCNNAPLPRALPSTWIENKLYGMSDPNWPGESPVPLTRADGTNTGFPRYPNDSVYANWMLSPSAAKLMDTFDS
Chain of Proto-oncogene tyrosine-protein kinase ROS (Homo sapiens) (P08922 whole entry): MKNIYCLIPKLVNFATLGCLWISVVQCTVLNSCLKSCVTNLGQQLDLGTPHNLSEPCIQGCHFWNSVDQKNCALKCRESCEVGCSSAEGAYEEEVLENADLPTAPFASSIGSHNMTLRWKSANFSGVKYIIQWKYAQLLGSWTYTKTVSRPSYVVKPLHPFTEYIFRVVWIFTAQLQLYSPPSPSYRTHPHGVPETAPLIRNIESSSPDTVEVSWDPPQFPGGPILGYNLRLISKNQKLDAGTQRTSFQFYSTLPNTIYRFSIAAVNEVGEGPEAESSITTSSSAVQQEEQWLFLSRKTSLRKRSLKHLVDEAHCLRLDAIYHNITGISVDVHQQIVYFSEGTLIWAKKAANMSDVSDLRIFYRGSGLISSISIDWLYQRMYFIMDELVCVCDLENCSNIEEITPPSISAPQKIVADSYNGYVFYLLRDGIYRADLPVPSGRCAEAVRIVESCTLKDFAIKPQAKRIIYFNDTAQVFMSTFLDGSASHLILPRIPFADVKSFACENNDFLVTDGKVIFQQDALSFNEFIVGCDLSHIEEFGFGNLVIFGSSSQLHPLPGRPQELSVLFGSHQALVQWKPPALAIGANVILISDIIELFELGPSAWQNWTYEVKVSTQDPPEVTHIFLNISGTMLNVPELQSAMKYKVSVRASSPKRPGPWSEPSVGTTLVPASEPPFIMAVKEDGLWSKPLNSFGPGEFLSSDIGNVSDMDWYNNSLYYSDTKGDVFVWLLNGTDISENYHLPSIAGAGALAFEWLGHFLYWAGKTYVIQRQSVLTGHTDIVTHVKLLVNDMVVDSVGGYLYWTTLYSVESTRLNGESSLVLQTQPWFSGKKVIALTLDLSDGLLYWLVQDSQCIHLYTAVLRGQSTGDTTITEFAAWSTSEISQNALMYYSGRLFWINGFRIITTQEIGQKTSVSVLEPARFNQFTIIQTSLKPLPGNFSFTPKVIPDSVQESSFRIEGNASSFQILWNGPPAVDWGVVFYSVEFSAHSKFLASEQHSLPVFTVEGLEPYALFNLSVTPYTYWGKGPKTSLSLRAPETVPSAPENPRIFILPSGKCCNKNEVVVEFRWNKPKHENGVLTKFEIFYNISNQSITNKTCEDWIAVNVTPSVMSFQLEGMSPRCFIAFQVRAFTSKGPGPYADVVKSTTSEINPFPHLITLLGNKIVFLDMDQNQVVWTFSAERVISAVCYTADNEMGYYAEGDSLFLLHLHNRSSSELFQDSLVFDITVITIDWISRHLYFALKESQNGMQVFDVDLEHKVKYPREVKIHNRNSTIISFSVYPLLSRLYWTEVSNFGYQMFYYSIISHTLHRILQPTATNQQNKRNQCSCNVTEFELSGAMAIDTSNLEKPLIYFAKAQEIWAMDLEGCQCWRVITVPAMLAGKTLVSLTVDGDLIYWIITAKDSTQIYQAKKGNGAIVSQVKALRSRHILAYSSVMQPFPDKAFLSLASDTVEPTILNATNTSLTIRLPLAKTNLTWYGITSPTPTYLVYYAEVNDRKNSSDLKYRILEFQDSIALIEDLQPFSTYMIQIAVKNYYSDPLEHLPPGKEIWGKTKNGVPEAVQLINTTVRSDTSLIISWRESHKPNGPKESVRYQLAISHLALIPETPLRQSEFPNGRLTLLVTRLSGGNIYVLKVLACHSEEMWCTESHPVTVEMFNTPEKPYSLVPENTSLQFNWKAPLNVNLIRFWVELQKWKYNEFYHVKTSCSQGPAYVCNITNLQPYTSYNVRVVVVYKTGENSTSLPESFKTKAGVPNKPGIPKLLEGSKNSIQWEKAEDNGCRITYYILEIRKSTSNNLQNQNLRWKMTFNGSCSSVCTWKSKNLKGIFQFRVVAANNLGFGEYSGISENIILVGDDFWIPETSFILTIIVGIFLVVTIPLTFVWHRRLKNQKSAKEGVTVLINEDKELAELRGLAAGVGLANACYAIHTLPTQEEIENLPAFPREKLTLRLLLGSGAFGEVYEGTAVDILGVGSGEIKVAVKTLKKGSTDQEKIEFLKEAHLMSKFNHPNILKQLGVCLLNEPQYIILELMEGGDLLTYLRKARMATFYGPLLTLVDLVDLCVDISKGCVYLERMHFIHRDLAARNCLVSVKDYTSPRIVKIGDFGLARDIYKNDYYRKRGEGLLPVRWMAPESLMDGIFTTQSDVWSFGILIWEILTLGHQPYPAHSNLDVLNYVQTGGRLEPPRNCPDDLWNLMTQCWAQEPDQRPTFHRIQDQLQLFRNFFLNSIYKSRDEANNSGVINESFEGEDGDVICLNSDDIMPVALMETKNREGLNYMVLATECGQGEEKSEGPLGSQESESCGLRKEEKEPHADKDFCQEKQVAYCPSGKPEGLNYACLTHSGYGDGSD
Chain of Proto-oncogene tyrosine-protein kinase Src (Homo sapiens) (P12931 2-536 limits assumed): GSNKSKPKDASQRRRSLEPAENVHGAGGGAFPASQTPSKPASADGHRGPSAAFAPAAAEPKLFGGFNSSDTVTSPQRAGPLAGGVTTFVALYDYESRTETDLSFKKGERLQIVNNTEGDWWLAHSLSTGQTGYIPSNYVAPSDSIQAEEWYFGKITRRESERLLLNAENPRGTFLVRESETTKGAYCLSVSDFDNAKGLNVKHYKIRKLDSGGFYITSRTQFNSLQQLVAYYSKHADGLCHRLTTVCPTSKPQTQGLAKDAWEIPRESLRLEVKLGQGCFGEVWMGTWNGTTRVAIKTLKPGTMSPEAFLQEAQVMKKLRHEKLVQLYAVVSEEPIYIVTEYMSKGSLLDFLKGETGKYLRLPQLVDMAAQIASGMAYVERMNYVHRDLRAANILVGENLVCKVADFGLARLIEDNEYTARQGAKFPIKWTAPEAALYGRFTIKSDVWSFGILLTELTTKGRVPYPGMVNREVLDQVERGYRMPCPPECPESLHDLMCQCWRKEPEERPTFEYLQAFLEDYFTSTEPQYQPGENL

For orientation: inhibition means the relative decrease from the control value, in per cent. As for `Clc1ccc(CNc2nccc(-c3cnn4ncccc34)n2)cc1`, the inhibition is 20.4% in assay [1]; -1.7% in assay [2]; 6.29% in [3]; 0.86% in [4]; 6.59% in assay [5]; 0.82% in assay [6]. Further, the inhibition is 6.25% in [7]; 0.35% in [8]; -1.1% in assay [9]; 2.92% in [10]; 1.6% in assay [11]; 3.07% in assay [12]. Besides, the inhibition in [13] was 7.34%; in [14] it was 0.58%; in [15] it was 4.03%; in assay [16], 2.4%; in [17] it was 14.8%; in assay [18], 0.35%. Besides, the inhibition in assay [19] came out at 3.23%; in assay [20], 1.42%.

Take `CCS(=O)(=O)c1ccc(OC)c(Nc2ncc(-c3ccccc3Cl)o2)c1`: the inhibition in assay [1] was 9.6%; in [2], -3.54%; in assay [3] it was 8.49%; in assay [4], -1.24%; in assay [5], 4.38%; in assay [6] it was 4.44%. Moreover, the inhibition is 23.4% in [7]; 2.76% in assay [8]; 3.31% in assay [9]; -0.36% in assay [10]; 4.5% in [11]; 3.48% in assay [12]. In addition, the inhibition is 5.03% in assay [13]; 0.48% in assay [14]; 7.52% in assay [15]; 16.9% in [16]; 67.2% in [17]; 1.07% in [18]. The inhibition in assay [19] was 3.27%; in assay [20], 2.9%.

Consider `COC(=O)Nc1nc2ccc(Sc3ccc(NC(=O)Nc4cc(C(F)(F)F)ccc4F)cc3)cc2[nH]1`, for which the inhibition is 73.9% in assay [1]; -5.81% in assay [2]; -0.55% in assay [3]; -2.6% in assay [4]; 0.19% in assay [5]; 17.4% in assay [6]. The inhibition in assay [7] is 12.5%; in assay [8], 1.2%; in [9] it was -0.15%; in assay [10], 0.25%; in [11] it was -0.54%; in assay [12], 3.34%. Also, the inhibition in [13] came out at 5.46%; in assay [14], 21.1%; in assay [15], 70.7%; in [16], 2.15%; in assay [17], 25.3%; in [18], 0.06%. Also, the inhibition turned out to be 1.64% in assay [19] and 62.7% in assay [20].

For `NC(=O)c1cc(-c2ccc(F)cc2)cc(-c2ccncc2)c1N`, the inhibition in [1] was 8.5%; in assay [2] it was 3.91%; in [3], 2.73%; in [4] it was 3.93%; in assay [5], 6.41%; in [6], -1.61%. For the same compound, the inhibition in [7] was 10.9%; in assay [8], -0.29%; in assay [9], -1.13%; in [10], -2.32%; in assay [11] it was 1.28%; in assay [12], 2.88%. The inhibition in assay [13] amounted to 5.71%; in [14], 4.39%; in assay [15], 3.08%; in assay [16], 3.42%; in assay [17], 7.48%; in [18], 0.31%. Moreover, the inhibition was -0.36% in assay [19] and 2.33% in assay [20].

As to `c1ccc(-c2n[nH]cc2-c2ccnc(-c3ccc(OCCN4CCOCC4)cc3)c2)nc1`, the inhibition in assay [1] is 12.9%; in assay [2] it was -5.76%; in assay [3] it was 3.22%; in assay [4], 7.93%; in assay [5] it was 11.1%; in [6] it was 1.88%. For the same compound, the inhibition was 4.39% in assay [7]; 4.69% in assay [8]; 3.57% in assay [9]; 11.6% in assay [10]; -0.16% in [11]; 3.84% in assay [12]. In addition, the inhibition in assay [13] was 4.59%; in assay [14], 4.66%; in assay [15], 7.13%; in assay [16], 0.24%; in assay [17] it was -5.31%; in assay [18] it was 5.48%. Also, the inhibition in assay [19] was 5.14%; in assay [20], -3.86%.

For `COc1cc2ncn(-c3cc(OCCc4ccccc4)c(C(N)=O)s3)c2cc1OC`, the inhibition in assay [1] was 21.3%; in assay [2], -1.46%; in assay [3], 6.81%; in [4], 3.89%; in [5], 6.98%; in assay [6] it was 1.6%. For the same compound, the inhibition is 12.9% in [7]; -2.94% in [8]; -2.68% in assay [9]; -2.02% in [10]; -0.89% in assay [11]; 2.52% in [12]. For the same compound, the inhibition came to 4.4% in [13]; 3.5% in assay [14]; 14.9% in assay [15]; 2.85% in assay [16]; 13.5% in assay [17]; 0.78% in assay [18]. Further, the values for the inhibition in assay [19] and in assay [20] were 2.21% and 1.42%, respectively.
